The nature of assay [1]: NCI Yeast Anticancer Drug Screen. Data for the rad50 strain (AID 155).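 Further: 0% = growth of vehicle-only cultures of the same strain.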 The conditions noted are these: S. cerevisiae rad50 strain growth inhibition; at 50.0 µM; hits give high values. A digest of the protocol:
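Readout: growth inhibition relative to vehicle-treated cultures. Compound exposure was carried out in a genetically defined yeast strain deficient in DNA damage repair.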

The nature of assay [2]: NCI Yeast Anticancer Drug Screen. Data for the mec2-1 strain (AID 157). The conditions noted are these: S. cerevisiae mec2-1 strain, at 50.0 µM, hits give high values. A digest of the protocol:
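Test agents were screened against the mec2-1 yeast strain, with defined DNA repair or cell cycle alteration. Growth was scored as inhibition against vehicle-only controls.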

The nature of assay [3]: NCI Yeast Anticancer Drug Screen. Data for the sgs1 mgt1 strain (AID 161).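 Further: 0% = growth of cultures given vehicle only.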 The conditions noted are these: S. cerevisiae sgs1 mgt1 strain, at 50.0 µM, hits give high values. The method, boiled down: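 Mutant yeast exposed to compound; growth scored against vehicle-only wells.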
A short description of assay [4]: NCI Yeast Anticancer Drug Screen. Data for the cln2 rad14 strain (AID 165).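 Further: 0% = growth equal to vehicle treated cultures.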 The conditions noted are these: S. cerevisiae cln2 rad14 strain, at 50.0 µM, hits give high values. A digest of the protocol:
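Growth of compound-exposed yeast (cln2 rad14 genotype) measured and expressed as inhibition relative to vehicle.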

Assay [5] is described as follows: NCI Yeast Anticancer Drug Screen. Data for the bub3 strain (AID 167). The conditions noted are these: S. cerevisiae bub3 mutant strain, at 50.0 µM, hits give high values. A digest of the protocol: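 Readout: yeast growth inhibition, expressed relative to vehicle-only wells. The test organism is a mutant strain from a panel with lesions in DNA repair or checkpoint genes.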

A short description of assay [6]: NCI Yeast Anticancer Drug Screen. Data for the mlh1 rad18 strain (AID 175). The conditions noted are these: S. cerevisiae mlh1 rad18 strain growth inhibition; at 50.0 µM; hits give high values. The method, boiled down: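 In this whole-cell yeast screen, a strain with altered DNA damage repair is challenged with compound, and its growth is measured against matched vehicle-treated controls.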

The structures appear in SMILES notation. The panel holds about 79,000 compounds, 15% with a hit somewhere; the sample as a whole holds those more often. Values without a mark were called inactive. The source made the active and inactive calls. No stated cut-off is given here; in the data, active means growth inhibition above about 70%; inactive means the rest.

Take `Cc1cc(N(CCC#N)CCC#N)ccc1/C=C1/N=C(c2ccccc2)N(N)C1=O`: the growth inhibition is -2.55% in assay [1]; 13.2% in assay [2]; 9.9% in assay [3]; 2.7% in assay [4]; 5.15% in assay [5]; -3.3% in assay [6].

For the compound `N#CCCCN1C(=O)c2ccccc2C1=O`, the growth inhibition is -22.1% in assay [1]; -18.9% in assay [2]; -8.25% in assay [3]; 21% in assay [4]; -15.5% in assay [5]; -18.4% in assay [6].

In the case of `CC(=O)c1cccc2ccccc12`, the growth inhibition in assay [1] is -7.8%; in assay [2], 5.55%; in assay [3], 3.65%; in assay [4], -9.1%; in assay [5], -11.1%; in assay [6], -5.95%.

For the compound `CCN(CC)CCCNc1c2ccccc2nc2ccccc12`, the growth inhibition is 13.7% in assay [1]; 22.8% in assay [2]; 9.2% in assay [3]; 51.6% in assay [4]; -8.1% in assay [5]; 7% in assay [6].

Regarding `Cc1ccc(OC/C=C/c2ccc([N+](=O)[O-])cc2)cc1`, the growth inhibition in assay [1] was -1.45%; in assay [2], -9.3%; in assay [3] it was -7.4%; in assay [4], -58.8%; in assay [5], -4.55%; in assay [6] it was -19.2%.

As to `COc1ccc(NC(=O)Oc2cccc(NC(C)=O)c2)c(OC)c1`, the growth inhibition is 13.8% in assay [1]; 8.7% in assay [2]; 10.1% in assay [3]; 4.35% in assay [4]; 12.4% in assay [5]; 8.65% in assay [6].

Consider `Cc1c([N+](=O)[O-])cc(C(C)(C)C)c(OC(=O)CCl)c1[N+](=O)[O-]`, for which the growth inhibition was 99.5% (active) in assay [1]; 99.7% (active) in assay [2]; 99.6% (active) in assay [3]; 99.2% (active) in assay [4]; 99.4% (active) in assay [5]; 99.5% (active) in assay [6].

Take `COc1cc(CC2C(=O)OCC2C2(c3ccc4c(c3)OCO4)SCCCS2)cc(OC)c1OC` (stereo not given): the growth inhibition is 10.4% in assay [1]; 8.3% in assay [2]; 0.15% in assay [3]; 27.5% in assay [4]; 3.2% in assay [5]; 26.8% in assay [6].

As to `CC(=O)CC(=O)NC12CC3CC(CC(C3)C1)C2`, the growth inhibition is -12.4% in assay [1]; -18.3% in assay [2]; -27.6% in assay [3]; -3.95% in assay [4]; -23.1% in assay [5]; -1.55% in assay [6].

As to `CCCCCCCCCCOC(=O)C(C)O` (stereo not given), the growth inhibition in assay [1] was 8.4%; in assay [2], 2.95%; in assay [3] it was 5.35%; in assay [4], 5.55%; in assay [5], -16.3%; in assay [6], -4.75%.

Regarding `CC(=O)/C(C)=C\C=C(\C)C(C)=O`, the growth inhibition in assay [1] is -7.2%; in assay [2] it was -11.5%; in assay [3], -16.2%; in assay [4], -84.5%; in assay [5], -0.45%; in assay [6], -4.7%.

For `Cc1cc(C(N)=O)c2ccccc2n1`, the growth inhibition in assay [1] was -11%; in assay [2], -47.2%; in assay [3], -15.7%; in assay [4], 11.4%; in assay [5], -34.4%; in assay [6], -6.25%.

For `CC1COC(C(=O)O)(c2ccccc2)O1` (stereo not given), the growth inhibition in assay [1] was -1.05%; in assay [2], -3.55%; in assay [3], -2.1%; in assay [4], -17.6%; in assay [5] it was -0.35%; in assay [6], 6.7%.

In the case of `CCCCC(O)(CCC)CCCC`, the growth inhibition in assay [1] is -8.75%; in assay [2] it was -6.95%; in assay [3], 3.75%; in assay [4], -36.9%; in assay [5], -1.25%; in assay [6] it was 2.55%.

For the compound `CCOC(=O)C(/C(=N\NC(=O)OC)C(=O)Nc1cc(OC)ccc1OC)c1cnc2ccccc2n1` (stereo not given), the growth inhibition in assay [1] was -6.15%; in assay [2], -2.75%; in assay [3], -45.4%; in assay [4], 18.8%; in assay [5], 15.4%; in assay [6], 0.7%.

Regarding `CC(C)=CC(=O)OC1C2C(C)=CC(=O)C(O)C2(C)C2C3(O)OCC24C(CC(=O)OC14)C(C)C3O` (stereo not given), the growth inhibition is 91.6% (active) in assay [1]; 92.4% (active) in assay [2]; 91.5% (active) in assay [3]; 91% (active) in assay [4]; 90.8% (active) in assay [5]; 91.2% (active) in assay [6].

Turning to `C=C(CN(CC)CC)C1(c2ccccc2)CC2(CCCC2)C(=O)O1` (stereo not given), the growth inhibition in assay [1] is 20.9%; in assay [2], 23.9%; in assay [3], 1.15%; in assay [4], 3.6%; in assay [5], 10.2%; in assay [6] it was 5.65%.

On to `C=CCOC(=O)C(O)C=C` (stereo not given), for which the growth inhibition in assay [1] is 7.9%; in assay [2], -12.3%; in assay [3], 2.3%; in assay [4] it was 16.4%; in assay [5], -1.6%; in assay [6] it was 11.6%.

As to `CCCCN(CCO)CCO`, the growth inhibition in assay [1] was -4.95%; in assay [2], -8.45%; in assay [3] it was 9.3%; in assay [4], 14.8%; in assay [5] it was 9.4%; in assay [6], 2.75%.

On to `OC(CNc1ncccn1)(c1ccccc1)c1ccccc1`, for which the growth inhibition in assay [1] was -0.25%; in assay [2], -24.8%; in assay [3], -0.7%; in assay [4], 13%; in assay [5] it was 8.8%; in assay [6] it was -17.1%.
